According to PubChem BioAssay:
Active and inactive are the calls of the source.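 How the source made its calls, unless noted: active means inhibition of the reporter signal at or above 50%; inactive means inhibition below 50%.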

Legend:
[1] = inhibitors of TNFa-induced NFkB p65 translocation, primary screen, imaging, HUVEC, MLSMR starter and 10KST1 sets (AID 438;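 active means inhibition above 20% together with a positive visual image hit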;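 further: compound added about 3h40 before a 20 min TNFalpha stimulation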;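 on inhibition: signal is the nuclear over cytoplasmic p65 intensity ratio per well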); settings: HUVEC TNFa-induced p65 nuclear translocation; cell count: measured here: nuclei count (cytotoxicity indicator), at 2.08 µM; inhibition: at 2 µM, stronger effect = higher value, 0% TNFa-plus-vehicle, 100% no-TNFa wells
[2] = reduction of polyQ htt aggregates in cells – imaging, exon1htt(103Q)mCFP cells, high-content imaging, primary screen (AID 483;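 active means visual image review flags a hit and inhibition of aggregation exceeds 20%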;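 further: compound exposure lasted 3 days before fixation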;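 on nuclei count: percent of the per-plate median nuclei count of sample wells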); settings: exon1htt(103Q)mCFP cell line, aggregate imaging, at 2 µM; inhibition of aggregation: stronger effect = higher value; nuclei count: measured here: cell count, toxicity
[3] = endothelial E-selectin expression blockers – imaging, HUVEC, immunofluorescence, MLSMR starter and 10KST1 sets, primary screen (AID 487;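 active means visually confirmed hit in the image check and inhibition above 20%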;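 on inhibition: signal is fraction of cell area covered by stained E-selectin grains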;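 on nuclei count: 100% = median nuclei count of all wells on the same plate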); settings: HUVEC TNFalpha-induced E-selectin immunofluorescence imaging, at 2 µM; inhibition: stronger effect = higher value; nuclei count: measured here: cell number, toxicity
[4] = target: Voltage-gated potassium channel subunit beta-2 (Rattus norvegicus) (UniProt P62483); assay: inhibitors of rat Kvbeta2 reductase activity – biochemical, NADPH fluorescence, primary screen (AID 622;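 active means fluorescence slope higher than the sample average by over 3 SD, cut at about -0.22 in these data, passing the limit was not always enough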;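 further: slope of raw intensity against log time taken from 70 to 1610 s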); settings: recombinant KvBeta, 4-cyanobenzaldehyde reduction, at 10 µM, stronger effect = higher value
[5] = target: Voltage-gated potassium channel subunit beta-2 (Rattus norvegicus) (UniProt P62483); assay: enhancers of rat Kvbeta2 NADPH turnover – biochemical, NADPH fluorescence, primary screen (AID 623;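 active means NADPH fluorescence slope more negative than the mean of all samples by about 3 SD, 99.7% confidence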;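 further: fluorescence intensity change per second fitted from 20 to 320 s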); settings: Recombinant KvBeta, NADPH fluorescence decrease slope, 10 min; at 10 µM; stronger effect = lower value
[6] = target: Alpha-2C adrenergic receptor (Homo sapiens) (UniProt P18825); assay: compounds altering alpha2C-coupled GIRK flux – cell-based, HEK293 alpha2C/GIRK1/2, thallium flux, primary screen (AID 624;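 active means fluorescence slope after compound addition differing from the mean of all screened samples at 99.7% confidence, in either direction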;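 further: slope of fluorescence ratio to pre-addition baseline per second over 15 to 24 s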); settings: thallium flux BTC fluorescence, at 10 µM, actives lie on both sides
[7] = blockers of RIG-like receptor reporter activation – cell-based, Sendai virus stimulus, luciferase, 10K MLSCN set, TLR/RLR signaling modifier project, primary screen (AID 602276;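 active means inhibition at or above 50% at 10 µM; inactive means inhibition below 50%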;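 further: firefly luciferase from ISG56 promoter only with Renilla not read in this screen; 0% = Sendai virus plus DMSO and 100% = medium plus DMSO without virus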); settings: HEK293 RL24 IRF3 luciferase reporter, at 10 µM, stronger effect = higher value
[8] = TLR3 IRF3 reporter activation blockers – cell-based, poly I:C stimulus, luciferase, 10K MLSCN set, primary screen (AID 602277); settings: HEK293-TLR3 RL24 IRF3 luciferase reporter, at 10 µM, stronger effect = higher value

Sequence of Alpha-2C adrenergic receptor (Homo sapiens) (P18825 whole entry, looked up): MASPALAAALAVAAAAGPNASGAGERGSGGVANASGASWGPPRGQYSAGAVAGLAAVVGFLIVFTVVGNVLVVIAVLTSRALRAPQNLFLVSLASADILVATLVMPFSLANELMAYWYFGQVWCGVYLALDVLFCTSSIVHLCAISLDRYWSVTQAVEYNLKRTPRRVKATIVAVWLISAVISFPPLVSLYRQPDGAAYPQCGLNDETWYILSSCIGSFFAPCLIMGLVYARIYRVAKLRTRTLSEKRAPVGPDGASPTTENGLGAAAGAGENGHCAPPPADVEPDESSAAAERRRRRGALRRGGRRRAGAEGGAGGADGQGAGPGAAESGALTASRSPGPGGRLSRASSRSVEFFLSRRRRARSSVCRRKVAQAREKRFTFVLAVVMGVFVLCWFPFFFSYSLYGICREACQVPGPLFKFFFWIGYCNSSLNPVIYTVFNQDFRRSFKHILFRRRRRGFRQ
Sequence of Voltage-gated potassium channel subunit beta-2 (Rattus norvegicus) (P62483 whole entry, looked up): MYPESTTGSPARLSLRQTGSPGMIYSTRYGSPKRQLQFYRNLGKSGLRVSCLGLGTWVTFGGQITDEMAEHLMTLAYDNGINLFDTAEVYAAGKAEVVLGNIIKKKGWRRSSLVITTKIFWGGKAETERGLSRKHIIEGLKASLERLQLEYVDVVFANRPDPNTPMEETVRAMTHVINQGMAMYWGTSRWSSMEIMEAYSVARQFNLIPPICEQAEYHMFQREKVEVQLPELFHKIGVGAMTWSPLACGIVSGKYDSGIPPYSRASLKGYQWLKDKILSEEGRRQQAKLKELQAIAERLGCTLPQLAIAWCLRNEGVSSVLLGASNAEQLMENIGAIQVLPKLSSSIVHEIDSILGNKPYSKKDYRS

Structure (SMILES) | cell count [1] | inhibition [1] | inhibition of aggregation [2] | nuclei count [2] [%] | inhibition [3] | nuclei count [3] [%] | fluorescence slope [4] | NADPH fluorescence slope [5] | slope [6] | inhibition [7] | inhibition [8]
Cc1ccc(-c2nc3cnccn3c2Nc2ccc3c(c2)OCO3)o1 | 913 | 2.3% (inactive) | 2.9% (inactive) | 130 | -109% (inactive) | 114 | -0.483 (inactive) | -6.6e-05 (inactive) | 0.00517 (inactive) | 5.62% (inactive) | 34.7% (inactive)
COc1ccccc1Oc1coc2c(CN3CCN(C)CC3)c(O)ccc2c1=O | 541 | -0.5% (inactive) | -8.8% (inactive) | 107 | -12.9% (inactive) | 89.1 | -0.0185 (active) | 7e-06 (inactive) | 0.00281 (inactive) | 11.8% (inactive) | 34.8% (inactive)
CCOc1ccc2nc(NC(=O)CSc3nc4ccccc4c(=O)n3Cc3ccco3)sc2c1 | 654 | -6.1% (inactive) | -5.6% (inactive) | 115 | -65.7% (inactive) | 132 | -0.413 (inactive) | 9.6e-06 (inactive) | 0.00934 (active) | 15.6% (inactive) | 10% (inactive)
O=C(CSc1nnnn1-c1ccc2c(c1)OCO2)NCc1cccs1 | 240 | 4.8% (inactive) | 2.8% (inactive) | 90.3 | -66.6% (inactive) | 98.8 | -0.447 (inactive) | 9.8e-06 (inactive) | 0.00659 (inactive) | 33.3% (inactive) | -10.4% (inactive)
CC1CN(C(=O)c2scc3c2OCCO3)CC(C)O1 (centres undefined) | 190 | -5.4% (inactive) | 0.7% (inactive) | 75 | 11.5% (inactive) | 77 | -0.598 (inactive) | -1.6e-05 (inactive) | 0.00693 (inactive) | 17.3% (inactive) | 20.4% (inactive)
CCOC(=O)N1CCC(N2C(=O)c3ccccc3C2Nc2cc(Cl)c(OC)cc2OC)CC1 (centres undefined) | 761 | -2.3% (inactive) | -25.4% (inactive) | 111 | -35.7% (inactive) | 114 | -0.596 (inactive) | -3.8e-05 (inactive) | 0.0052 (inactive) | -7.31% (inactive) | 4.34% (inactive)
COC(=O)CN1C(=O)C(O)(CC(=O)c2ccc(Cl)cc2)c2ccccc21 (centres undefined) | 605 | -0.8% (inactive) | -5.5% (inactive) | 110 | -40.7% (inactive) | 102 | -0.372 (inactive) | 2.5e-05 (inactive) | 0.00594 (inactive) | 17.2% (inactive) | 36% (inactive)
Cc1ccc(C)c(-n2c(CNC(=O)c3ccco3)nnc2SCC(=O)Nc2nnc(C)s2)c1 | 656 | -6.4% (inactive) | 20.8% (inactive) | 99.5 | 3.7% (inactive) | 120 | -0.528 (inactive) | -3e-05 (inactive) | 0.0063 (inactive) | 14.2% (inactive) | 36.2% (inactive)
CCOC(=O)c1cc(NC(=O)SCC(=O)O)c(C)nc1C | 762 | 5.1% (inactive) | -19.7% (inactive) | 111 | -99.8% (inactive) | 128 | -0.484 (inactive) | -3.2e-05 (inactive) | 0.0071 (inactive) | 7.76% (inactive) | 9.57% (inactive)
CCOC(=O)Cc1csc(/C(=N/O)C(N)=O)n1 | 638 | 2.7% (inactive) | 0.1% (inactive) | 126 | -62.8% (inactive) | 108 | -0.48 (inactive) | -9.9e-05 (inactive) | 0.00629 (inactive) | 13.2% (inactive) | 15.9% (inactive)
CCCNc1nc2c(c(=O)n(C)c(=O)n2C)n1Cc1cccc(C)c1 | 697 | -3.6% (inactive) | 10.2% (inactive) | 97.4 | -95.3% (inactive) | 148 | -0.567 (inactive) | -2.9e-05 (inactive) | 0.00499 (inactive) | 3.02% (inactive) | 4.07% (inactive)
CC1CCN(S(=O)(=O)c2ccc3[nH]cc(C(=O)NCCN4CCOCC4)c(=O)c3c2)CC1 | 697 | -3% (inactive) | -11.2% (inactive) | 104 | -101% (inactive) | 106 | -0.519 (inactive) | -3.8e-05 (inactive) | 0.00576 (inactive) | 8.86% (inactive) | 17.9% (inactive)
Cc1ccc2nc(NC(=O)C3CCCN(S(=O)(=O)c4cccc5nonc45)C3)sc2c1 (centres undefined) | 266 | -13.5% (inactive) | 9.4% (inactive) | 91 | -3.1% (inactive) | 70.9 | -0.304 (inactive) | 2.8e-06 (inactive) | 0.00386 (inactive) | 14.7% (inactive) | -5.96% (inactive)
COc1cc(C(=O)Nc2cccc(-c3nc4cc(C)ccc4o3)c2)cc(OC)c1OC | 507 | 7% (inactive) | -1.2% (inactive) | 90.7 | -126% (inactive) | 126 | -0.582 (inactive) | -3.2e-05 (inactive) | 0.0093 (inactive) | 0.465% (inactive) | -22.5% (inactive)
